From PubChem BioAssay
Rows were chosen to be rich in hits. Some 2.6% of all compounds tested hit in one or more screens of this group.
Giardia killer = Giardia lamblia killing. Giardia lamblia trophozoite viability. activity change, % at 7.66 µM, hits read low. 0.15% of 340,000 active. AID 540267; in the data active = activity change below about -80%; inconclusive = between about -30% and that limit;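 note: parasites exposed to compound for two days anaerobically before the ATP read; % is set by controls: 0 for no effect and ±100 for the full control effect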
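Each well holds 100 Giardia trophozoites and compound. After two days (48 hrs) at 37 deg C in anaerobic conditions, ATP is quantified by luminescence.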
TGFb SMAD3 inh = inhibitors of TGF-b signaling | 1.2% of 410,000 active | AID 588855 | Potency, µM (titrated, usually from 46.1 µM), inactives show top-dose activity, negative = inhibition, usual class: inhibitors | HepG2 CAGA-GFP TGF-b/SMAD3 reporter, GFP fluorescence, 18 h; TGF-beta stimulated, 500 pg/mL final; note: potency is the fitted concentration of half-maximal effect; % is set by controls: 0 for no effect and ±100 for the full control effect; nearly all actives have a fitted effect of over 65% in size
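HEPG2 CAGA-GFP reporter cells (1000/well, DMEM with 1% FBS) received compounds, then recombinant TGF-beta at 500 pg/mL final for 18 hours at 37 degrees C. Per-cell GFP summed per well was normalised to unstimulated and stimulated DMSO controls before curve fitting.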
HepG2 viability = HepG2 cytotoxicity, counter-screen for TGF-b inhibitors. 0.76% of 410,000 active. Potency, µM (titrated, usually from 46.1 µM), for the others: at the top dose activity change, negative = cytotoxicity, most hits filed as cytotoxic. HepG2 CAGA-GFP viability, ATP luminescence, 18 h; note: potency is the fitted concentration of half-maximal effect
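CellTiter-Glo luminescence gave cytotoxicity after 18 hours at 37 degrees C. The cells were HepG2 CAGA-GFP in 1% FBS DMEM, stimulated with 500 pg/mL TGF-beta after compound addition. %Activity was normalised to no-cell wells (complete cell-killing) and DMSO (no toxicity), and curves were fitted and classified.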
uPA generation = blocks generation of uPA at the cell surface | cell surface uPA generation assay, qHTS | Potency, µM (highest dose often 38.3 µM), without a hit: top-dose activity change, negative = inhibition, usual class: inhibitors | 0.31% of 330,000 active | AID 540303; active = well fitted inhibition curve with a large enough effect; inconclusive = small, poorly fitted or top-dose-only effect; inactive = no such curve, though single readings can be large or run the other way; tested in mouse RAW 264.7 cells; note: potency is the fitted concentration of half-maximal effect; % is set by controls: 0 for no effect and ±100 for the full control effect; nearly all actives have a fitted effect of over 55% in size
ATXN2 expr inh = inhibitors of ATXN2 expression | HEK-293 ATXN2-luciferase reporter, luminescence, 24 h | Potency, µM (doses to about 57 µM), inactives show at the top dose activity change, negative = inhibition, hits mostly inhibitors | 0.72% of 360,000 active; note: potency is the fitted concentration of half-maximal effect; % is set by controls: 0 for no effect and ±100 for the full control effect; nearly all actives have a fitted effect of over 55% in size
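ATXN2-luciferase reporter cells (luciferase flanked by upstream and downstream ATXN2 gene portions) were treated 24 h at 37 °C with compounds at up to 57 uM. SteadyGlo luminescence gave expression; GF-AFC fluorescence gave viability.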
S2 tox = reduces viability in counter-screen for ATXN expression inhibitors; S2 cells (HEK-293 line with an ATXN2-luciferase reporter) viability, CellTiter-Fluor protease fluorescence, 24 h; Potency, µM (highest dose often 56.7 µM), hits mostly cytotoxic; 0.49% of 400,000 active; AID 651635; note: potency is the fitted concentration of half-maximal effect; nearly all actives have a fitted effect of over 40% in size
Numbers without * were called inactive; i = inactive; u = inconclusive; x = no result given; ! = not active in a repeat; [ ] = another dose, or the depositor's remark. Unless noted, calls come from the whole dose curve; as a rule, active = well fitted curve in the direction sought with a large enough effect; inconclusive = small, poorly fitted or top-dose-only effect, or another doubt; inactive = no such curve, though single readings can be large; an effect the other way counts as inactive or inconclusive.

SMILES	Giardia killer	TGFb SMAD3 inh	HepG2 viability	uPA generation	ATXN2 expr inh	S2 tox
CCN(CC)C(C)C(=O)c1ccccc1 (stereo not given)	x	x	x	x	7%	i
COC(=O)N1C(=O)[C@@](c2ccc(OC)cc2)(C(C)C)N1C(=O)OC	14	u	-20%	6.3µM*	-6%	u
COc1cccc(CN2C(=O)[C@@H]3Cc4c([nH]c5ccccc45)C(C)(C)N3C2=O)c1	-11	u	-43%	-7%	u	u
CCN(CC)C(=O)c1ccc(NC(=O)COc2ccc(-c3nn(C)c(=O)c4ccccc34)cc2)cc1	-3	10µM*	-13%	0%	u	i
CC(C)Oc1ccc(C(=O)Nc2ccc3c(c2)CCCN3C(=O)c2cccs2)cc1	x	-12%	-27%	x	u	u
Cc1ccc2[nH]c(C(=O)N/N=C/c3ccccc3O)c(C)c2c1	20	u	-12%	3.5µM*	x	i
CC(C)(O)C=CC(=O)[C@](C)(O)[C@H]1[C@H](O)C[C@]2(C)[C@@H]3CC=C4[C@@H](C=C(O)C(=O)C4(C)C)[C@]3(C)C(=O)C[C@@]12C	x	x	x	x	1.5µM*	x
CCCCCCCCCCCCCCCC[n+]1ccccc1	-13	16µM*	20µM*!	0.71µM*!	32µM*!	20µM*
COC1=C(C)C(=O)C2=C(C1=O)C(CO)N1C(C#N)C3CC4C(C1C2N1CCOC41)N3C (stereo not given)	5	7.1µM*	3%	-12%	u	u
CC(=O)[O][Hg][c]1ccccc1	x	x	x	x	4.5µM*	4.5µM*
CC(=O)OC1C(=O)OCC23CCC4(C)OC4C2OC2CC(OC(=O)C=CC=CC(=O)OCCC1C)C3(C)C21CO1 (stereo not given)	u	-63%	-26%	-8%	u	0.03µM*
COc1ccc(-[n+]2c(-c3ccccc3)cc(-c3ccccc3)cc2-c2ccccc2)cc1	5	u	-36%	u	u	u
COc1ccccc1N1CCN(C2CCCN(C(=O)COc3ccccc3Cl)C2)CC1 (stereo not given)	-8	-8%	-23%	0%	-11%	i
C=CCc1ccccc1OCCn1c(C2CC(=O)N(Cc3ccc(F)cc3)C2)nc2ccccc21 (stereo not given)	x	16µM*	-108%	x	u	x
CC(C)OP(=O)(OC(C)C)C(NC(=O)c1ccccc1Br)C(N)=O (stereo not given)	-15	-1%	-30%	0%	14%	i
C[C@@H]1CN([C@@H](C)CO)C(=O)CCCn2nncc2CO[C@H]1CN(C)C(=O)Nc1ccc(N2CCCCC2)cc1	x	-3%	-18%	x	-1%	i
CCCCCCN1CCN(c2ccccc2Cl)CC1	30	-3%	-8%	9%	x	i
NC(N)=N/N=C/c1cn(-c2ccccc2)nc1-c1cccs1	-10	u	11µM*	-8%	x	x
C[C@@H]1CN([C@H](C)CO)S(=O)(=O)c2ccc(C#Cc3cccc(F)c3)cc2O[C@@H]1CN(C)C(=O)CN1CCOCC1	x	u	-41%	x	u	20µM*
COC(=O)c1cccc(NC(=O)Nc2ccc(Cl)c(Cl)c2)c1	-5	u	11µM*	u	u	i
Cc1ccc(Cl)cc1NC(=O)Cn1c(=O)oc2cc(S(=O)(=O)N3CCCCCC3)ccc21	x	u	-56%	x	x	x
CCN[C@@H](C)Cc1cccc(C(F)(F)F)c1	-7	21%	-7%	-9%	0%	i
CCCCOP(=O)(c1ccc(N(C)C)cc1)C(Nc1ccccc1)c1ccccc1 (stereo not given)	14	16µM*	-95%	-6%	u	u
CCOc1ccc(-c2nc(CSCC(=O)NCCc3ccc(OCC)c(OCC)c3)c(C)o2)cc1	x	-17%	-16%	x	20µM*	32µM*
C[C@@H]1CN([C@@H](C)CO)C(=O)c2c(c3ccccc3n2C)-c2ccccc2CO[C@H]1CN(C)S(=O)(=O)c1ccc(C(F)(F)F)cc1	x	u	-41%	x	4%	i
SMILES	Giardia killer	TGFb SMAD3 inh	HepG2 viability	uPA generation	ATXN2 expr inh	S2 tox
S=C(NCCCN1CCOCC1)N1CCN(c2nc(-c3ccc(Cl)cc3)cs2)CC1	-2	13µM*	11µM*	u	3.2µM*	x
CN1CCC(OC(=O)c2ccccc2)CC1	2	-15%	-4%	3%	x	u
C=CC[C@H](CC(=O)N(CCO)Cc1ccccc1)C(=O)NC[C@H](OC(=O)[C@@H](CC=C)CC(=O)OC(C)(C)C)c1ccccc1	-3	u	-20%	-6%	u	25µM*
CC(=O)Nc1ccc(S(=O)(=O)N(C)CCOCc2ccccc2)cc1	9	2%	6%	-10%	-4%	i
CC(C)[C@]12O[C@@H]1[C@@H]1O[C@]13[C@]1(O[C@H]1C[C@@H]1C4=C(CC[C@@]13C)C(=O)OC4)[C@H]2O	x	x	x	x	0.12µM*	x
Oc1ccc(-[n+]2c(-c3ccccc3)cc(-c3ccccc3)cc2-c2ccccc2)cc1	2	u	-35%	u	13µM*	u
CCC12CN3CCN(CC(C3)/C1=N/NC(=O)c1ccncc1)C2	12	1.1µM*	8%	1%	-11%	i
CC(C)CCOC(=O)c1c(N)n(CC2CCCO2)c2nc3ccccc3nc12 (stereo not given)	3	11µM*	0%	9%	-14%	i
Clc1ccc(-c2csc3ncnc(Sc4nnnn4C4CC4)c23)cc1	x	u	-99%	x	x	x
O=C1/C(=C/c2ccc(N(CCCl)CCCl)cc2)Cc2ccccc21	x	14%	-23%	x	x	x
